PubChem BioAssay (NCATS)
Inconclusive results are not listed. The source made the active and inactive calls. Unless noted, calls come from the whole dose curve; as a rule, active = well fitted curve in the direction sought with a large enough effect; inconclusive = small, poorly fitted or top-dose-only effect, or another doubt; inactive = no such curve, though single readings can be large; an effect the other way counts as inactive or inconclusive.

Tests used:
[1] = target: Thyrotropin receptor (Homo sapiens) (UniProt P16473); assay: qHTS Assay for Antagonists of the Thyroid Stimulating Hormone Receptor (AID 488980); note: series mostly up to about 58 µM; 0% is about no effect
How it was run: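 Inhibition of TSH-stimulated cAMP accumulation was quantified by homogeneous time-resolved FRET in TSHR-transfected HEK293 cells. Agonist: TSH, 4 nM final (EC80).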

[2] = target: D(1A) dopamine receptor (Homo sapiens) (UniProt P21728); assay: HTS Assay for Allosteric Agonists of the Human D1 Dopamine Receptor: Primary Screen for Agonists (AID 488981); note: 0% is about no effect
How it was run: (§1)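 Tetracycline-induced HEK293 T-REx cells force-coupled to calcium signalling were incubated overnight at 30 C and dye-loaded at room temperature. Calcium flux over 180 s after compound addition flagged agonists; a further 180 s read after EC20 dopamine flagged potentiators.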

[3] = target: D(1A) dopamine receptor (Homo sapiens) (UniProt P21728); assay: HTS Assay for Allosteric Agonists of the Human D1 Dopamine Receptor: Primary Screen for Potentiators (AID 488982); note: 0% is about no effect
How it was run: as §1

[4] = target: Thyrotropin-releasing hormone receptor (Homo sapiens) (UniProt P34981); assay: qHTS for Small Molecule Agonists and Allosteric Enhancers of Human TRH Receptor: Validation Screen for Agonists (AID 493127;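 active = calcium activation more than 3 SD above the typical response in the agonist read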;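 note: intracellular calcium rise by fluo-8 fluorescence before TRH EC20 addition; 0% is about no effect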); conditions: TRH receptor agonist cell assay; at 2 µM; hits give high values
How it was run: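 TRHR-expressing cells were plated overnight in serum-containing medium, then loaded with fluo-8 calcium dye at room temperature for 30 min–1.5 h. After a 10 s baseline, compound was pin-transferred and calcium fluorescence (ex 480/em 530) read kinetically for agonist response.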

[5] = target: Galactokinase (Homo sapiens) (UniProt P51570); assay: qHTS Validation Assay for Inhibitors of Human Galactokinase (GALK) (AID 493189); note: 0% is about no effect
How it was run: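 Enzyme activity is inferred from ATP consumption: human GALK phosphorylates galactose (100 uM) using 35 uM ATP for 1 h at room temperature, and luciferase-based Kinase-Glo Plus reports unconsumed ATP.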

[6] = Validation screen for small molecules that induce DNA re-replication in SW480 colon adenocarcinoma cells (AID 504364); note: 0% is about no effect
How it was run: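 SW480 cells seeded at 250 per well were exposed to compound or DMSO for 48 hr at 37 C, 5% CO2, then stained with Hoechst for 40 min. DNA content per nucleus was imaged (405 nm ex, 500-530 nm em).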

[7] = target: Peptidyl-prolyl cis-trans isomerase NIMA-interacting 1 (Homo sapiens) (UniProt Q13526); assay: qHTS Validation Assay to Find Inhibitors of Pin1 (AID 504536; active = well fitted inhibition curve with a large enough effect in the polarisation, with a control signal flat, not every such curve was filed as active; the % refers to the polarisation;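 note: 0% = full Pin1 enzyme wells and -100% = no-enzyme wells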)
How it was run: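 Fluorescence polarization competition: compounds (titration) displace HiFluor-488-labeled Pin1-1b peptide from Pin1 (0.3 uM final) in pH 7.5 HEPES buffer with DTT, 10 min at room temperature; %Activity normalized to no-enzyme wells, curves fitted.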

[8] = target: Phosphoglycerate kinase, glycosomal (Trypanosoma brucei brucei) (UniProt P07378); assay: qHTS Validation Assay to Find Inhibitors of Phosphoglycerate Kinase (AID 504547);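 note: control wells lack PGK and mark full inhibition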
How it was run: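 Substrate/PGK mix plus compound; reaction started with GAPDH (100nM final) to form 1,3-BPG; 60 min RT; Kinase-Glo Plus 10 min; luminescence. TEA 100mM pH 7.6, MgCl2 5mM, Tween-20 0.01%.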

[9] = target: Voltage-gated inwardly rectifying potassium channel KCNH2 (Homo sapiens) (UniProt Q12809); assay: qHTS Assay for Small Molecule Inhibitors of the Human hERG Channel Activity (AID 588834);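 note: top concentration of the series differs between compounds; % is set by controls: 0 for no effect and ±100 for the full control effect; lower thallium flux fluorescence means stronger hERG block; nearly all actives have a fitted effect of over 50% in size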
How it was run: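 Blockade is seen as reduced FluxOR thallium-flux fluorescence in U2OS cells expressing hERG from a BacMam construct, in Opti-MEM with 2% FCS. Concentration-response data fitted to the Hill equation for AC50.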

[10] = target: Glutaminase kidney isoform, mitochondrial (Homo sapiens) (UniProt O94925); assay: qHTS for Inhibitors of Glutaminase (GLS): LOPAC Validation (AID 624146); note: potency is the fitted concentration of half-maximal effect; nearly all actives have a fitted effect of over 60% in size
How it was run: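 Compounds were pin-transferred onto hKGA, after which L-glutamine (1 mM solution) and a detection mix of glutamate oxidase, HRP and Amplex Red were added. Initial and 30 min RT fluorescence reads were collected.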

[11] = qHTS of Trypanosoma Brucei Inhibitors: LOPAC Validation (AID 624147); note: 0% is about no effect
How it was run: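 Luminescent Kinase-Glo Plus end-point after 45 min room-temperature reaction of T. brucei pyruvate kinase started with 130 uM ADP (final). Buffer TEA 50 mM pH 7.2 with KCl, MgCl2, BSA, Tween-20; titration-based qHTS with fitted concentration-effect curves.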

[12] = target: Glucagon-like peptide 1 receptor (Homo sapiens) (UniProt P43220); assay: qHTS of GLP-1 Receptor Agonists: LOPAC Validation (AID 624148);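 note: 0% is about no effect; higher luminescence signal means agonism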
How it was run: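 HEK293 cells stably co-expressing a cAMP-responsive luciferase reporter and a hypersensitive GLP-1R were plated 12 h at 37 °C and exposed to compounds for 4-6 hr at 37 °C, 5% CO2. Luminescence was read 12 min after adding detection reagent.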

[13] = qHTS of Nrf2 Activators: LOPAC Validation (AID 624149); note: 0% is about no effect
How it was run: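 AREc32 cells carrying an ARE-driven firefly luciferase were grown overnight in OPTI-MEM with 5% FBS, then exposed to compounds for 24 hr at 37 deg C. Luciferase signal was read after 30 min with Steady-Glo at RT.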

[14] = HTS Assay for Allosteric Antagonists of the Human D2 Dopamine Receptor: Hit Validation in HTRF (AID 624455);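 note: stable D1 dopamine receptor cell line scored for blocking the D1 response; % is set by controls: 0 for no effect and ±100 for the full control effect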
How it was run: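 Hits were examined in an HTRF assay using cells stably expressing the D1 dopamine receptor, scoring inhibition of the D1-mediated response. The preceding primary screen tracked calcium flux after an EC80 dopamine addition in force-coupled, inducible Hek293 Trex D2 cells.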

[15] = target: Tyrosine-protein kinase Yes (Homo sapiens) (UniProt P07947); assay: qHTS for small molecule inhibitors of Yes1 kinase: Primary Screen (AID 686947); note: potency is the fitted concentration of half-maximal effect; nearly all actives have a fitted effect of over 60% in size
How it was run: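 ADP-Glo luminescence readout; final 4 nM Yes1, 0.1 mM ATP, 0.3 mg/mL poly(E4Y), Tris pH 7.5, MgCl2, DTT, Brij-35. 20 min compound preincubation, 60 min reaction at RT. Normalized to DMSO wells with and without enzyme.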

[16] = qHTS for small molecule inhibitors of Yes1 kinase: Counter Assay (AID 686950);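 note: no kinase present so only ADP-Glo detection of a fixed ADP amount is tested; luminescence from ADP-Glo reporting ADP in a fixed ATP and ADP mixture; series mostly up to about 77 µM; 0% = DMSO wells with ATP plus ADP and -100% = ATP-only wells without ADP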
How it was run: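 Enzyme-free ADP-Glo interference check: compounds were preincubated 20 min in buffer, then an ATP/ADP mix (0.08 mM ATP, 0.02 mM ADP final) was added for 60 min at room temperature before two-step ADP-Glo luminescence detection.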

[17] = target: Arylsulfatase A (Homo sapiens) (UniProt P15289); assay: qHTS screen for enhancers of Arylsulfatase A (ASA1): LOPAC Validation Assay (AID 720538); note: potency is the fitted concentration of half-maximal effect
How it was run: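 Cell-based enhancement test: residual ASA activity in SV40-transformed I179S patient fibroblasts is measured by pNCS turnover (0.5mM final, 14h, room temperature) following 48h compound incubation; higher fluorescence indicates activation.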

[18] = qHTS for compounds that reverse cellular toxicity of Amyloid beta (A-beta) peptide in yeast: LOPAC Validation Assay (AID 720559);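 note: plate controls were DMSO for no effect and equimolar ferric chloride plus clioquinol rescue for full effect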
How it was run: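 Here, A-beta-toxic yeast grow with test compounds at 30 C for 48 hr before optical density at 600 nm is recorded; data are normalized against DMSO and the FeCl3-clioquinol control.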

[19] = qHTS for Activators of Parkin Expression: LOPAC Validation Assay (FLuc Reporter) (AID 720573; note: potency is the fitted concentration of half-maximal effect)
How it was run: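 Readout is FLuc luminescence from neuronal reporter cells (Parkin promoter, FLuc plus NLuc) after 24 h compound exposure in dose response. Values normalized to neutral DMSO and positive-control compounds.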

D(1A) dopamine receptor (Homo sapiens), sequence (P21728 whole entry, looked up): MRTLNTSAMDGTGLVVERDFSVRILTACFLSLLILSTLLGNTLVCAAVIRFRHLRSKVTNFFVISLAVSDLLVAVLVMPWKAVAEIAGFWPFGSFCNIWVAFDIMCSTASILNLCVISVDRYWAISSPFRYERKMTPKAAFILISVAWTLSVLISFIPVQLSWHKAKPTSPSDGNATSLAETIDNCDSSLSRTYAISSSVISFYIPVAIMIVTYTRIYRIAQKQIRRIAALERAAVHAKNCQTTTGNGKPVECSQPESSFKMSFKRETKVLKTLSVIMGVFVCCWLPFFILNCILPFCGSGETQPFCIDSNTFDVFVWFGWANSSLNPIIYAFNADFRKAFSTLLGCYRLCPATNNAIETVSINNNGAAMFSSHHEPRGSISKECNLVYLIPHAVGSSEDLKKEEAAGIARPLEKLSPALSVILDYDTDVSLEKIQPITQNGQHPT
Thyrotropin-releasing hormone receptor (Homo sapiens), sequence (P34981 whole entry, looked up): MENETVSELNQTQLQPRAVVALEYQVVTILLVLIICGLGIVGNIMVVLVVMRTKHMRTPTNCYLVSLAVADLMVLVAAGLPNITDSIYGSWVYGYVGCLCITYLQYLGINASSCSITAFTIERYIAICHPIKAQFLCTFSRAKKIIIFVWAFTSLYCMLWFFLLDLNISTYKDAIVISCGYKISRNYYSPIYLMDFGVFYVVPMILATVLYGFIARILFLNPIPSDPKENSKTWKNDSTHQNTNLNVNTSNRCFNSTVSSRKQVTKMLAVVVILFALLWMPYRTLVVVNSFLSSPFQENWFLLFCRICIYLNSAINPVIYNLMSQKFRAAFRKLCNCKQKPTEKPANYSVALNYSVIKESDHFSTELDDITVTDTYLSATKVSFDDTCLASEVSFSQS
Thyrotropin receptor (Homo sapiens), sequence (P16473 whole entry, looked up): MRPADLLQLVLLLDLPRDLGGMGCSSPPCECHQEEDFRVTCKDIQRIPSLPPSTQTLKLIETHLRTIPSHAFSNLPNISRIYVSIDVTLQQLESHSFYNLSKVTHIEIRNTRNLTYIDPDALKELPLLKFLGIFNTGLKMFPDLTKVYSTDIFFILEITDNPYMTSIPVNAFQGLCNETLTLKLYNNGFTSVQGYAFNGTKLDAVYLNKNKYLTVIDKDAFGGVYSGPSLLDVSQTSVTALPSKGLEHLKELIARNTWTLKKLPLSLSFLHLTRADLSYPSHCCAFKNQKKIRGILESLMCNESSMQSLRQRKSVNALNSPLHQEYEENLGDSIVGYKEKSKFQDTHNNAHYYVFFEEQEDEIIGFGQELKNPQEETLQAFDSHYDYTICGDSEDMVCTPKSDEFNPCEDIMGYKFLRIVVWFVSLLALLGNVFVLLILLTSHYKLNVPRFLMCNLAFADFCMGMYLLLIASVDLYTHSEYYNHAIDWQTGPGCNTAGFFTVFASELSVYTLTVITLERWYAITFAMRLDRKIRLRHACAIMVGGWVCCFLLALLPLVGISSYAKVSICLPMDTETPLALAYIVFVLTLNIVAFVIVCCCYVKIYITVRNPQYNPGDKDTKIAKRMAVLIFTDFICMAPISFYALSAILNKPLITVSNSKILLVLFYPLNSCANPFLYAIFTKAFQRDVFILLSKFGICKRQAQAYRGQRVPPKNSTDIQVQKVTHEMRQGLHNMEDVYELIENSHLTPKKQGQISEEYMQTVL
Voltage-gated inwardly rectifying potassium channel KCNH2 (Homo sapiens), sequence (Q12809 whole entry, looked up): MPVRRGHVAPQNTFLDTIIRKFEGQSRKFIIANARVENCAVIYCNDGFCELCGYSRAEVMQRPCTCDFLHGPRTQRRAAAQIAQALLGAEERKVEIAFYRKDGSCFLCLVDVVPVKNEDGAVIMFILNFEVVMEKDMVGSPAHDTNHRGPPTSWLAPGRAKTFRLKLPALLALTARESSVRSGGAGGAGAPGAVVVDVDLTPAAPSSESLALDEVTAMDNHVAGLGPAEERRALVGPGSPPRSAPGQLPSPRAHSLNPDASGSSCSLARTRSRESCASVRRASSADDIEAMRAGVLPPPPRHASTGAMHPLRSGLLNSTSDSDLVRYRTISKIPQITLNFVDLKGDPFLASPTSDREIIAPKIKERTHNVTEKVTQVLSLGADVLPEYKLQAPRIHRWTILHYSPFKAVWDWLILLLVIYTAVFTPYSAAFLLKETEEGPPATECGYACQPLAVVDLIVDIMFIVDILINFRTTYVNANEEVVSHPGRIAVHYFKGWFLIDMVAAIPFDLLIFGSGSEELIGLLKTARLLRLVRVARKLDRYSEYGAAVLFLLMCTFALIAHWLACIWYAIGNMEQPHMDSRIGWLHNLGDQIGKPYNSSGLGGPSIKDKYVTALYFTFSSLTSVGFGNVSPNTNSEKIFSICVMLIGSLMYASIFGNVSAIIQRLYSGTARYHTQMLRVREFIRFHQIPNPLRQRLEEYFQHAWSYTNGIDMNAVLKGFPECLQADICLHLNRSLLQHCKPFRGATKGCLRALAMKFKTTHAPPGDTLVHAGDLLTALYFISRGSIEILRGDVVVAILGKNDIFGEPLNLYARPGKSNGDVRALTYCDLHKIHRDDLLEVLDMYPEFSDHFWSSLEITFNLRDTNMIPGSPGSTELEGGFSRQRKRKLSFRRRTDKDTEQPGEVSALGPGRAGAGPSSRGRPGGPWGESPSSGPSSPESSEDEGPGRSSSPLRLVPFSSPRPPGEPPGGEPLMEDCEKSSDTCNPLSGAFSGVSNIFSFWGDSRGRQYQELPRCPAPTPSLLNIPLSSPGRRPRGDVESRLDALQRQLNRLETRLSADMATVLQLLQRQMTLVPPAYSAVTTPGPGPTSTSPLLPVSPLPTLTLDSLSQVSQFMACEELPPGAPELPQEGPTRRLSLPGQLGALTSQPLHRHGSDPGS
Phosphoglycerate kinase, glycosomal (Trypanosoma brucei brucei), sequence (P07378 whole entry, looked up): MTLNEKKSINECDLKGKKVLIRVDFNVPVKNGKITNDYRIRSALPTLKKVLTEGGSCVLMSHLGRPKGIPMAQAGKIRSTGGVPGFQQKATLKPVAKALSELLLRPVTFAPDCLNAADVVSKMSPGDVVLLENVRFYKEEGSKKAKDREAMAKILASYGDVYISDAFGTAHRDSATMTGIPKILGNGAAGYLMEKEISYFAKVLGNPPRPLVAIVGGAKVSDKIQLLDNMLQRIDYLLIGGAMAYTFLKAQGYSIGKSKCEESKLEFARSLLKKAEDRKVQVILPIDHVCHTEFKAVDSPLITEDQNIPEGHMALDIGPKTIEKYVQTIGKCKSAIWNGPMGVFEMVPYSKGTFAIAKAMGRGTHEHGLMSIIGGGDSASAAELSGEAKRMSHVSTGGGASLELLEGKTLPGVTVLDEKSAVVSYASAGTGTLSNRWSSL
Galactokinase (Homo sapiens), sequence (P51570 whole entry, looked up): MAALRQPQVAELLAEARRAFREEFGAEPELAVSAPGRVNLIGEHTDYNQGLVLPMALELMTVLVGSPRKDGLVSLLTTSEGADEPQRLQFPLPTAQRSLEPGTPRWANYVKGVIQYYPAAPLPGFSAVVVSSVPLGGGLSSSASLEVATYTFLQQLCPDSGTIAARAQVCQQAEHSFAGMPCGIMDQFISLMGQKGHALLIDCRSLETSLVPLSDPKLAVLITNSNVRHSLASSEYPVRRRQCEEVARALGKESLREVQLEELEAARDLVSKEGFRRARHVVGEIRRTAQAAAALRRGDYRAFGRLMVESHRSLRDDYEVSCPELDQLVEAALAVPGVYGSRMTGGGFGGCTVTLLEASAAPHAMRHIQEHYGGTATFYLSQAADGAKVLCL
Tyrosine-protein kinase Yes (Homo sapiens), sequence (P07947 whole entry, looked up): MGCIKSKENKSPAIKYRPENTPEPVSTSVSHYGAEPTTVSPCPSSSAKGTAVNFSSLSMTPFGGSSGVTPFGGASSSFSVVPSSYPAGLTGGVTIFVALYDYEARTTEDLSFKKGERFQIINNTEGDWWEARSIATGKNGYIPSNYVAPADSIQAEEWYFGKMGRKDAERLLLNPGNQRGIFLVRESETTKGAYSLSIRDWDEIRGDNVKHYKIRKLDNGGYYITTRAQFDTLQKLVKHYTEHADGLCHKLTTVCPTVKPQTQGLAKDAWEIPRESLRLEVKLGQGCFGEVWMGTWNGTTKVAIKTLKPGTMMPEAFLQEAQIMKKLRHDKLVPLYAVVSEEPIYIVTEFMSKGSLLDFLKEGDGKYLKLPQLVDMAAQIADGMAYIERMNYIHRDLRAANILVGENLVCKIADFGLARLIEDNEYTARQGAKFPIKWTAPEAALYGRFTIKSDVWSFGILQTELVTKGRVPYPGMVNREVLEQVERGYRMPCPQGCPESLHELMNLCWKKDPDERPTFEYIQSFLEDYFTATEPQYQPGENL
Peptidyl-prolyl cis-trans isomerase NIMA-interacting 1 (Homo sapiens), sequence (Q13526 whole entry, looked up): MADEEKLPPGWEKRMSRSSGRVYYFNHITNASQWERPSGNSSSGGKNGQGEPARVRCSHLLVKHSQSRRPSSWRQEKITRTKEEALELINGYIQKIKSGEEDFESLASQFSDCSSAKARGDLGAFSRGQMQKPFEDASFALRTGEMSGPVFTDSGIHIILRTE
Glutaminase kidney isoform, mitochondrial (Homo sapiens), sequence (O94925 whole entry, looked up, canonical isoform): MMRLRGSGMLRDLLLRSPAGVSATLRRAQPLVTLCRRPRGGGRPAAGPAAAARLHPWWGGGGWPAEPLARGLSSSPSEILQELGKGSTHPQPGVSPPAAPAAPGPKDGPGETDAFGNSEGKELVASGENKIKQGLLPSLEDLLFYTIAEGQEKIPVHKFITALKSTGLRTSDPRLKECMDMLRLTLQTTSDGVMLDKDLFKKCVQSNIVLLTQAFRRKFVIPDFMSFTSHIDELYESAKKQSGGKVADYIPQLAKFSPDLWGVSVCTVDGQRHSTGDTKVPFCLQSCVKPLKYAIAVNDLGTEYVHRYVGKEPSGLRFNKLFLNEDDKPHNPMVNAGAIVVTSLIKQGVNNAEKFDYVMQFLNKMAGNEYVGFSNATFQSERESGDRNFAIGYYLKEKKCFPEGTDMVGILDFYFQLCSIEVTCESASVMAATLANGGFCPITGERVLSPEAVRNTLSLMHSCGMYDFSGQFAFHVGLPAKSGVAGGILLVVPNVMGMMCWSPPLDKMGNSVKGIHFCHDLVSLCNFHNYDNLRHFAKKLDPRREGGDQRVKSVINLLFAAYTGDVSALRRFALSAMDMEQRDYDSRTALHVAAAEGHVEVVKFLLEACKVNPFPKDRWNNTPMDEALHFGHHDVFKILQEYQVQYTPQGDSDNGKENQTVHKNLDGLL

O=Nc1c(-c2c(O)[nH]c3ccccc23)[nH]c2ccccc12
inactive: outcome [1] | outcome [2] | outcome [3] | activation [4] -6% | outcome [5] | outcome [6] | Potency [7] | Potency [8] | Potency [9] | outcome [11] | outcome [12] | outcome [13] | outcome [14] | outcome [16] | outcome [18]
active: Potency [10] 11.2 µM | Potency [15] 0.772 µM | Potency [17] 10.7 µM | Potency [19] 10.3 µM
